For orientation: AC50 means the midpoint of the concentration-response curve, whichever way the signal moves.

Molecules are shown by their SMILES. The source made the active and inactive calls. Rule for the calls: active = hit-call score of the fitted dose curve at least 0.9, where 1 is the maximum; inactive = score below 0.9.

For the test, the system named is TTR (gene 7276). Description: CCTE_GLTED_hTTR_0.125uM: CCTE's human Transthyretin (hTTR) Inhibition Assay, with 0.125uM TTR, Great Lakes Toxicology and Ecology Division (GLTED) Lab (AID 2284431).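 Note: hits lower the fluorescence signal relative to DMSO baseline.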 Put shortly: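 Cell-free displacement of ANSA probe from 0.125uM TTR after 2 h incubation with chemical. Fluorescence read at 380 nm excitation/475 nm emission; loss of signal relative to DMSO indicates T4-site displacement.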
For `O=S(=O)(O)c1ccc(N=Nc2c(O)ccc3cc(S(=O)(=O)O)ccc23)cc1`, the AC50 was 17.1 µM (active).

For the compound `CCc1ccc(O)c(C(C)(C)C)c1`, the AC50 is 12.4 µM (active).

Turning to `C=CCc1cc(S(=O)(=O)c2ccc(O)c(CC=C)c2)ccc1O`, the AC50 is 1.67 µM (active).
